The full list was thinned out, with hits kept by preference.
ARNT TACC3 PPI – disrupts binding between human ARNT and TACC3; Q9Y6A5; AlphaScreen His-ARNT PAS-B/GST-TACC3 binding, luminescence; TACC3 fragment carries E629A point mutation; inhibition, % at 9.99 µM; 0.66% of 390,000 active; AID 623870;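 active = mean inhibition of replicates at least 50% and at least half of replicates each reaching 50%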;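 note: 0% = complete ARNT plus TACC3 wells and 100% = ARNT alone without TACC3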
PglD inh – blocks C. jejuni PglD acetyltransferase activity. purified PglD enzyme, DTNB colorimetric CoA detection. inhibition, % at 12.5 µM. 0.098% of 360,000 active. AID 602405; in the data active = inhibition above about 16%, passing the limit was not always enough
ERp5 inh – ERp5 (human) disulfide isomerase inhibition; Q15084; ERp5 insulin aggregation, absorbance 650 nm, 90 min; inhibition, % at 9.99 µM; 0.05% of 350,000 active; AID 651711;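 active = mean replicate inhibition above about 25%, with every replicate also reaching it, limit read from the data, passing the limit was not always enough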
ALR inh – inhibitors of human sulfhydryl oxidase ALR; AID 485317; 3.8% of 290,000 active; P55789; purified ALR, DTT oxidation, H2O2 HRP-luminol luminescence; inhibition, % (no concentration beside the values);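 active = mean replicate inhibition above about 79%, with every replicate also reaching it, limit read from the data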
NRP1-CendR mod – alters CendR peptide binding to human NRP-1. FAM-RPARPAR peptide binding to NRP-1, fluorescence polarization. inhibition, % at 25 µM. 0.85% of 360,000 active;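 active = inhibition or corrected inhibition above about 18%, plus a signal ratio from 0.5 to 1.5, limit read from the data, passing the limit was not always enough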
PDI inh – blocks human protein disulfide isomerase activity; PDI insulin aggregation turbidity, A650, 90 min; P07237; inhibition, % at 10 µM; 0.052% of 350,000 active;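 active = mean inhibition across replicates of 30% or more, whatever share of single replicates reach that level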
Target sequence (P07237 whole entry, looked up): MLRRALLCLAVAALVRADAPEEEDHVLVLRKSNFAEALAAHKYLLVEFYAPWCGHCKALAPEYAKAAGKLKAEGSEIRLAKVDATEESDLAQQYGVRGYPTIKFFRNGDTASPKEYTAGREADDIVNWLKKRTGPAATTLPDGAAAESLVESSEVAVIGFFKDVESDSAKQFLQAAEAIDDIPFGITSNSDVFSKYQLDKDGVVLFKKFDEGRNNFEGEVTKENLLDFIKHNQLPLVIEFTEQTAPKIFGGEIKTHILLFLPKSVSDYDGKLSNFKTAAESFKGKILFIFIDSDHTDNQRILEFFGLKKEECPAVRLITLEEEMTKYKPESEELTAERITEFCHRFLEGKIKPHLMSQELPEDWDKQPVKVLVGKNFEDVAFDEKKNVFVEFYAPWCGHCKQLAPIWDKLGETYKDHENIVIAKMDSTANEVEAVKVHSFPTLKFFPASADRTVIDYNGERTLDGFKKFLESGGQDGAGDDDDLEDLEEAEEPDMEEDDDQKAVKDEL
Numbers without * were called inactive; . = no result shown.

SMILES	ARNT TACC3 PPI	PglD inh	ERp5 inh	ALR inh	NRP1-CendR mod	PDI inh
Cc1ccc(NC2CCCN(C(=O)c3cn(C)c4ccccc34)C2)cc1C (centres undefined)	6	3	1	92*	-5	4
C=COC(=O)CSc1snc(SCC(=O)OC)c1C#N	-2	1	.	99*	-10	-2
COc1ccc(C)cc1S(=O)(=O)N(CC(=O)NC1CCCC1)c1ccc(F)cc1	46*	1	6	-1	3	0
CC(=O)Oc1oc(-c2ccccc2)nc1C=Nc1ccccc1	-2	.	.	50	2	-4
COc1ccc(CN(C)C[C@H]2OCc3cn(nn3)CCCC(=O)N([C@@H](C)CO)C[C@H]2C)cc1	-38	2	1	.	.	.
CN1/C(=C\C(=O)COC(=O)c2ccc(O)cc2)C(C)(C)c2ccccc21	1	0	0	-15	-39	12
O=c1[nH]c(Nc2ccccc2)cc2cc(Br)ccc12	35	-7	-9	-1	-16	-4
C[C@H](CO)N1C[C@H](C)[C@H](CN(C)Cc2ccc(-c3ccccc3)cc2)Oc2ccc(N(C)C)cc2C1=O	20	-1	2	.	.	.
CS(=O)(=O)c1cnc(-c2ccccc2)nc1Oc1ccc(Cl)cc1	-10	.	.	-4	23*	6
O=C(C1CCOCC1)N1[C@H](CO)[C@@H](c2ccccc2)C12CN(Cc1cccnc1)C2	.	.	3	.	.	.
O=C(NCc1ccccn1)C(=O)NCC(c1ccco1)N1CCN(c2ccc(F)cc2)CC1 (centres undefined)	12	.	-5	98*	2	2
COc1cc(C(O)c2nc3ccccc3n2C(C)C)cc(OC)c1OC (centres undefined)	50*	-2	2	-5	-2	-10
COc1ccc(NC(=O)/C=C2\SC(=O)NC2=O)cc1	.	.	3	97*	0	2
Oc1ccc(/C=N/N2CCCCC2)c(O)c1O	14	-4	2	64	12	1
CCS(=O)(=O)Nc1ccc2c(c1)C(=O)N(C)[C@@H]1CC[C@@H](CC(=O)Nc3ccccc3)O[C@H]1CO2	-11	0	2	.	.	.
Cc1ccc(NS(=O)(=O)c2ccc(C3CCCCC3)cc2)cc1	-2	.	1	2	-26	6
COC(=O)c1ccc2c(c1)c(-c1ccccc1)c(-c1ccccc1)n2C	-4	-9	-3	.	32*	-3
C[C@@H]1CN([C@H](C)CO)S(=O)(=O)c2ccc(C#Cc3ccccn3)cc2O[C@H]1CN(C)C(=O)C1CC1	21	-3	-3	.	.	.
COc1ccc(-c2cc(C(F)(F)F)nc(S(C)(=O)=O)n2)cc1	-5	.	.	.	-9	5
C=CCNC(=O)C1CC(=O)N(c2ccc(OCC(=O)Nc3ccccc3)cc2)C1 (centres undefined)	7	0	.	-4	3	-6
Cc1cccc(S(=O)(=O)N2CCCCN3[C@@H](CO)[C@@H](c4ccc(C#C[C@@H](C)O)cc4)[C@@H]3C2)c1	11	6	2	.	.	.
Cc1ccc(NC2Nc3cc(C)nn3S2)c(C)c1 (centres undefined)	6	.	2	87*	3	2
Cn1nnnc1Sc1ncnc2scc(-c3ccc[nH]3)c12	3	-6	-5	94*	-8	-2
Cc1cc(N/N=C/c2c[nH]c3ccccc23)c2ccccc2n1	0	0	0	49	-1	-1
COC(=O)C1C(C(C)C)N(c2ccccc2)OC1(C)O (centres undefined)	-8	-3	-78	86*	-1	6
SMILES	ARNT TACC3 PPI	PglD inh	ERp5 inh	ALR inh	NRP1-CendR mod	PDI inh
O=C(OCc1csc(-c2ccccc2)n1)c1cccs1	-12	1	.	-23	-7	1
O=C(C1CCCC1)N1CCCC(Nc2ccccc2)C1 (centres undefined)	-4	3	3	99*	13	1
Oc1ccccc1C=NNC(=S)NN=Cc1ccccc1O	61*	5	5	.	-4	-3
CCCNC(=O)Nc1ccc2c(c1)C(=O)N(C)C[C@H](OC)[C@@H](C)CN(C(=O)C1CCC1)[C@H](C)CO2	-7	3	-6	.	.	.
COC(=O)c1nc2n(n1)C(c1ccc(OC)c(OC)c1OC)C1=C(CCCC1=O)N2 (centres undefined)	0	-1	-1	-2	18*	0
CN(C)/N=C/c1ccc(Sc2ccc([N+](=O)[O-])cc2[N+](=O)[O-])o1	1	.	.	15	33*	9
COc1cc(OC)c2ccc(=O)oc2c1C(CC(=O)N1CCCC1)c1ccc(N(C)C)cc1 (centres undefined)	7	6	9	99*	2	2
CCOC(=O)c1ccc(NC(=O)CSc2nccn2C)cc1	-6	-6	.	99*	2	6
Cc1ccccc1N1CCN(C2=NC(=O)/C(=C/c3cn[nH]c3-c3ccccc3)S2)CC1	21*	.	-2	6	-10	-5
CCOC(=O)Nc1nnc(-c2cccc(OC)c2)s1	.	-1	.	1	26*	-7
CCC(C)(C)n1nnnc1C(c1ccc2ncccc2c1)N1CCN(c2ccc(O)cc2)CC1 (centres undefined)	9	-1	3	100*	5	6
CN(C)CC(=O)N[C@@H]1CC[C@H](CCNS(=O)(=O)c2ccccc2)O[C@@H]1CO	2	-2	-9	.	.	.
CC(C)Cn1c(-c2csc(C(C)C)c2)n[nH]c1=S	.	1	0	94*	8	1
COc1ccc(-c2cnc3c(c2)C(=O)N([C@@H](C)CO)C[C@@H](C)[C@@H](CN(C)C(=O)CN(C)C)O3)cc1	0	0	4	.	.	.
COc1ccc(Cn2c(-c3ccc(OC)cc3)n[nH]c2=S)cc1	-2	.	1	95*	-7	8
CN1C(=O)c2cc(NC(=O)c3ccc(F)cc3)ccc2OC[C@H]2O[C@H](CC(=O)O)CC[C@@H]21	2	-1	-3	.	.	.
CCc1c(C)sc(NC(=O)c2ccco2)c1C(=O)N1CCOCC1	27	11	.	20	-4	9
CC(C)CC#Cc1cnc2c(c1)C(=O)N([C@@H](C)CO)C[C@@H](C)[C@@H](CN(C)C(=O)Cc1cccnc1)O2	0	3	10	.	.	.
CCN(CC)c1ccc(NC(=O)CN2C(=O)CSc3ncccc32)c(C)c1	-5	-4	17	97*	-9	8
c1ccc(CSC2=NNC(c3ccccn3)S2)cc1 (centres undefined)	11	.	-4	2	-6	3
C[C@H]1CN([C@@H](C)CO)C(=O)Cc2cc(NC(=O)Cc3cn(C)c4ccccc34)ccc2O[C@@H]1CN(C)Cc1ccncc1	0	-4	2	.	.	.
C=CCNc1nc(C(=O)OCC(=O)Nc2ccc(S(N)(=O)=O)cc2)cs1	44	-2	13	98*	-21	-13
CC(=O)Oc1ccc(C(=O)OCC(=O)c2c(N)n(C)c(=O)n(C)c2=O)cc1OC(C)=O	6	2	2	99*	-11	-1
N#CNC(=Nc1cccc(C(F)(F)F)c1)SCc1ccc(C(=O)O)cc1	-4	2	-4	99*	-7	-3
O=C(O)CC/C(=N/Nc1ccc([N+](=O)[O-])cc1)C(=O)O	1	.	9	-17	-12	8

High-throughput results: PubChem BioAssay, several laboratories
